# Bioassay records (PubChem BioAssay)
# Lassa entry inh = Lassa virus entry inhibition; Lassa virus pseudotype entry inhibition, cell reporter; Potency, µM (top dose mostly 37.9 µM), hits mostly inhibitors; 1.2% of 300,000 active; AID 540256; calls by dose curve; tested in HEK293 cells; further: nearly all actives have a fitted effect of over 50% in size
# Shiga toxin inh = inhibitors of Shiga toxin in Vero cells; Vero cells, Shiga toxin protein synthesis inhibition reporter; inhibition, % at 38.7 µM; 9.2% of 290,000 active; AID 2315; in the data active means inhibition mostly above about 28%, no sharp cut-off; inactive means mostly below about 43%
# MARV entry inh = inhibitors of Marburg virus binding or cell entry; Marburg virus pseudotyped entry inhibition, cell reporter; Potency, µM (top dose mostly 37.8 µM), actives largely listed as inhibitors; 1.8% of 300,000 active; calls by dose curve; tested in HEK293 cells
# CHX counter = counter-screen hit for Shiga toxin inhibitors, cycloheximide; cell reporter, cycloheximide protein synthesis inhibition counterscreen; max response, %; 12% of 300,000 active; AID 2314; in the data active means max response mostly above about 13%, no sharp cut-off; inactive means mostly below about 14%; further: read at 38.3 µM for the half of the compounds with a filed dose
# AMA1-RON2 inh = disrupts binding of P. falciparum AMA1 to RON2 | Potency, µM (doses to about 58.2 µM), usual class: inhibitors | AlphaScreen AMA1-biotinylated RON2 peptide binding | AID 720542 | 0.2% of 360,000 active; active means well fitted inhibition curve with a large enough effect; inconclusive means small, poorly fitted or top-dose-only effect; inactive means no such curve, though single readings can be large or run the other way; further: nearly all actives have a fitted effect of over 45% in size
#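 AMA1 (3D7) with his tag at 25 nM final met compounds first, then biotinylated RON2 peptide at 25 nM; detection used donor plus acceptor beads, 10 µg/mL apiece, read by AlphaScreen after 30 min at room temperature.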
# Numbers stand for hits; 0 = inactive; ? = inconclusive; - = not tested or not shown; + = active, no number; [ ] = dose if it differs, or a comment. Shown is part of a subset that was picked to be rich in hits.
SMILES,Lassa entry inh,Shiga toxin inh,MARV entry inh,CHX counter,AMA1-RON2 inh
Cc1ccc(C(=O)CC(c2cccs2)S(=O)(=O)c2ccc(C)cc2)cc1 (stereo not given),0,0,?,22.8,0
CN1N=C2c3ccccc3CCCC2C1c1ccc(F)cc1 (stereo not given),?,76.0,0,39.2,?
CC(=O)NC(c1ccc(F)c(F)c1)c1nc(-c2cnn(C)c2)cs1 (stereo not given),-,-,-,-,0
Cc1cc(C)nc(SCc2ccc(C(=O)N/N=C/c3ccncc3)cc2)n1,0,0,0,0,0
CC(C)Oc1ccc(/C(O)=C2/C(=O)C(=O)N(Cc3cccnc3)C2c2ccco2)cc1 (stereo not given),0,72,0,62,0
CCCCCN(C(=O)CCC(=O)OCc1ccccc1Cl)c1c(N)n(CCCC)c(=O)[nH]c1=O,0,0,?,0,0
Cc1nnc(SCc2nnc(-c3cccs3)o2)n1C,-,0,-,0,0
Cc1ccc(NC(=O)NC2CC(=O)N(c3ccc4c(c3)OCCO4)C2)c(C)c1 (stereo not given),0,-,0,-,0
COC(=O)Cc1ccc(OC2(C)CCN(Cc3ccccc3)C2)cc1 (stereo not given),-,-,-,-,0
O=C(Nc1ccc(F)cc1)N(CCCN1CCOCC1)Cc1cc2cc3c(cc2[nH]c1=O)OCCO3,0,0,0,37,0
O=C(Nc1cccc(-c2nc3ccccc3[nH]2)c1)c1cccc(NC(=O)c2ccco2)c1,?,0,13µM,0,?
CC1CCCC(C)N1C(=O)c1ccc(S(=O)(=O)NCc2ccco2)cc1 (stereo not given),0,46,0,27,0
Cc1c(Cl)cccc1NC(=O)NCc1ccccn1,-,0,-,15,0
CC(C)[C@@H](C(=O)N1CCCC1)N1C(=O)N2CCc3c([nH]c4ccccc34)[C@@]2(C)C1=O,-,0,-,0,0
COCCNC(=O)C1CC(c2ccc(C(F)(F)F)cc2)=NO1 (stereo not given),-,-,-,-,0
CCc1ccc(NC(=O)CSc2nc(=O)n(CCN(C)C)c3c2CCCC3)cc1,?,-,13µM,-,0
Cc1ccc(C(=O)NNC(=O)c2ccc(C)cc2)cc1,0,0,0,0,0
O=C(Nc1ccc(N2CCN(C(=O)c3cccs3)CC2)cc1)c1cccc(F)c1,0,0,?,0,0
Cc1nc(N2CCCCC2)nc(N2CCCCC2)c1C=O,?,0,0,0,0
Cc1ccc(NC(=O)C2CCCN(S(=O)(=O)c3ccc4c(c3)oc(=O)n4C)C2)cc1Cl (stereo not given),0,-,0,-,-
COc1cc(OC)c(NS(=O)(=O)c2ccc3c(c2)CCCN3C(C)=O)cc1Cl,0,-,-,-,-
COc1ccc2nc(NC(=O)c3ccccc3O)sc2c1,-,63.1,-,57.6,0
O=c1[nH]c(=S)n(-c2cccc(Cl)c2)c(O)c1/C=N/N1CCOCC1,-,0,-,0,0
COc1cc(C(=S)N2CCCC2)ccc1OS(=O)(=O)c1ccc(NC(C)=O)cc1,16µM,0,0,0,0
COc1ccc(NC(=O)c2ccccc2)c([N+](=O)[O-])c1,0,74,0,32,0
SMILES,Lassa entry inh,Shiga toxin inh,MARV entry inh,CHX counter,AMA1-RON2 inh
COC(=O)c1nnn(-c2nonc2N)c1COc1ccc(C=O)cc1OC,-,0,-,0,0
CC1(c2nnc(-c3cccc(Cl)c3)o2)CC(c2ccc(OC(F)(F)F)cc2)=NO1 (stereo not given),-,0,-,0,0
COc1ccc(C(=O)Nc2ccc(OCC(F)(F)C(F)F)c(C(F)(F)F)c2)cc1OC,17.8µM,0,?,0,0
COC(=O)c1ccc(C(=O)N=c2sccn2C)cc1,0,78.8,?,40.5,0
COc1ccc(-c2cc(C(=O)NC3CCCCC3)no2)cc1OC,0,0,0,0,0
O=C(/C=C/c1ccccc1[N+](=O)[O-])OCC(=O)c1ccccc1,?,79,0,37,?
CCc1nnc(SCC(=O)N(C)c2ccccc2)c2cc3sccc3n12,0,-,-,-,-
COc1ccc(-c2nc(CS(=O)CC(=O)NCCCN3CCOCC3)c(C)o2)cc1OC (stereo not given),-,0,-,0,0
CCc1ccc(C(=O)Nc2ccc3c(c2)n(C)c(=O)n3C)cc1,0,-,0,12,0
N/C(=N\NC(=O)c1cccc(F)c1)c1cc2ccccc2oc1=O,-,34,-,26,0
COC(=O)/C=C/c1oc2ccccc2c1C,0,0,?,0,0
Fc1ccccc1Cn1nnc2c(-n3ccnc3)ncnc21,0,0,?,0,0
CCOc1ccc(CNc2ccc(N3CCN(Cc4ccccc4)CC3)cc2)cc1,?,0,0,0,0
Cc1cc2nn(-c3cccc4ccccc34)nc2cc1N,0,44,?,22,0
N#CC(=C1CCCC1)c1nc(-c2ccccc2O)cs1,10µM,105.5,?,53.9,0
Cc1c(Cl)ccc2sc(NC(=O)C3CC3)nc12,-,28,-,18,0
CC(=O)NCCc1ccc(C(=O)COC(=O)c2ccco2)cc1,0,-,0,-,0
CN(C(=O)COC(=O)/C=C/c1ccc(S(=O)(=O)N2CCc3ccccc32)cc1)C1CCS(=O)(=O)C1 (stereo not given),?,0,0,0,0
COCCC(=O)N1CCC(Oc2ccc(C(=O)N3CCC[C@H]3CO)cc2)CC1,?,0,0,0,0
N#CCC(=O)Nc1ccc(C(=O)NCc2cccc(Cl)c2)cc1,-,0,-,0,0
Cn1c(CCc2ccc(N)cc2)nc2ccccc21,-,0,-,32,0
Cc1ccc(NS(=O)(=O)c2ccc(C(=O)OCC(=O)NCC3CCCO3)cc2)cc1 (stereo not given),?,0,0,0,0
COc1ccc(NC(=O)c2oc3ccccc3c2NC(=O)c2ccco2)c(OC)c1,0,0,0,11,0
Clc1nc(-c2ccccc2)cc(-c2ccccc2)n1,0,0,?,17.2,0
CCN(Cc1ccncc1)C(=O)c1ccc2c(c1)S(=O)(=O)c1ccccc1C2=O,-,0,-,0,0
SMILES,Lassa entry inh,Shiga toxin inh,MARV entry inh,CHX counter,AMA1-RON2 inh
O=C(NC(=S)Nc1ccccc1)c1ccc(Br)o1,-,79,-,36,0
c1ccc2c(C3OCC4(CCCCC4)CO3)cccc2c1,-,-,-,-,0
O=C(NCCCN1CCN(c2ccc(F)cc2)CC1)Nc1ccc(Cl)cc1,0,-,?,-,-
Cc1ccc(Cn2cccc(C(=O)Nc3nnc(C)s3)c2=O)cc1,0,-,-,-,-
O=c1c(C(c2ccccc2)c2c(O)nc3n(c2=O)CCS3)c(O)nc2n1CCS2,0,0,0,0,0
CC(C)(C)c1ccc(-n2ncc3c2CCCC3NC(=O)c2cnccn2)cc1 (stereo not given),?,73,?,30,0
O=C(N/N=C/c1c[nH]c2ccccc12)c1cc(-c2ccccc2)n[nH]1,0,0,0,0,0
CCOC(=O)c1ccccc1NC(=O)C=C(C)C,0,0,?,0,0
Clc1cccc(Cl)c1/C=C/c1ccn[nH]1,-,67,-,35,0
COCCn1c(C)cc(C(=O)CN2CCCCC2)c1C,0,0,0,0,0
NC(=O)c1cc(Cc2ccccc2)sc1NC(=O)c1ccco1,?,78,?,47,0
CNC(=O)C1CCC(Cn2c(=O)c3sccc3n(CC(=O)Nc3cc(F)ccc3F)c2=O)CC1 (stereo not given),0,-,-,-,-
CC(C)OCCCn1c(NN)nc2ccccc2c1=O,0,0,0,0,0
CC(C)CC1c2[nH]c3ccccc3c2CCN1CCCn1cccn1 (stereo not given),11µM,0,4.5µM,0,0
CCOc1ccc(/C=C2\SC(=S)N(N3C(=O)C4CC4C3=O)C2=O)cc1 (stereo not given),0,0,0,0,0
CCN(CCn1cccn1)Cc1ccccc1OCC(O)CN1CCc2ccccc2C1 (stereo not given),-,0,-,0,0
CCN1CCN(Cc2ccc(NC(=O)c3ccc(C)c(NC(=O)c4nccn4C)c3)cc2C(F)(F)F)CC1,-,0,-,0,0
COc1ccc(CC(=O)Nc2cc3oc4ccccc4c3cc2OC)cc1,0,111,0,63,0
